Laboratory results reported in article PMC4336329 (PLoS ONE, 2015).
About 14,000 (4.5%) of roughly 310,000 compounds showed an effect of 50% or more. The effect is printed as a negative number. The list comes from a sample in which strong results are over-represented; it also holds similar structures and randomly drawn compounds.

Each compound was assayed against human ether-à-go-go-related gene (hERG) potassium channel (human, UniProt Q12809) (assay: primary screen, population patch clamp on CHO cells stably expressing hERG; higher = less effect of the substance).
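Also: peak tail current of the secondary pulse compared with the same well before compound.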

Sequence of human ether-à-go-go-related gene (hERG) potassium channel (Q12809 whole entry, looked up): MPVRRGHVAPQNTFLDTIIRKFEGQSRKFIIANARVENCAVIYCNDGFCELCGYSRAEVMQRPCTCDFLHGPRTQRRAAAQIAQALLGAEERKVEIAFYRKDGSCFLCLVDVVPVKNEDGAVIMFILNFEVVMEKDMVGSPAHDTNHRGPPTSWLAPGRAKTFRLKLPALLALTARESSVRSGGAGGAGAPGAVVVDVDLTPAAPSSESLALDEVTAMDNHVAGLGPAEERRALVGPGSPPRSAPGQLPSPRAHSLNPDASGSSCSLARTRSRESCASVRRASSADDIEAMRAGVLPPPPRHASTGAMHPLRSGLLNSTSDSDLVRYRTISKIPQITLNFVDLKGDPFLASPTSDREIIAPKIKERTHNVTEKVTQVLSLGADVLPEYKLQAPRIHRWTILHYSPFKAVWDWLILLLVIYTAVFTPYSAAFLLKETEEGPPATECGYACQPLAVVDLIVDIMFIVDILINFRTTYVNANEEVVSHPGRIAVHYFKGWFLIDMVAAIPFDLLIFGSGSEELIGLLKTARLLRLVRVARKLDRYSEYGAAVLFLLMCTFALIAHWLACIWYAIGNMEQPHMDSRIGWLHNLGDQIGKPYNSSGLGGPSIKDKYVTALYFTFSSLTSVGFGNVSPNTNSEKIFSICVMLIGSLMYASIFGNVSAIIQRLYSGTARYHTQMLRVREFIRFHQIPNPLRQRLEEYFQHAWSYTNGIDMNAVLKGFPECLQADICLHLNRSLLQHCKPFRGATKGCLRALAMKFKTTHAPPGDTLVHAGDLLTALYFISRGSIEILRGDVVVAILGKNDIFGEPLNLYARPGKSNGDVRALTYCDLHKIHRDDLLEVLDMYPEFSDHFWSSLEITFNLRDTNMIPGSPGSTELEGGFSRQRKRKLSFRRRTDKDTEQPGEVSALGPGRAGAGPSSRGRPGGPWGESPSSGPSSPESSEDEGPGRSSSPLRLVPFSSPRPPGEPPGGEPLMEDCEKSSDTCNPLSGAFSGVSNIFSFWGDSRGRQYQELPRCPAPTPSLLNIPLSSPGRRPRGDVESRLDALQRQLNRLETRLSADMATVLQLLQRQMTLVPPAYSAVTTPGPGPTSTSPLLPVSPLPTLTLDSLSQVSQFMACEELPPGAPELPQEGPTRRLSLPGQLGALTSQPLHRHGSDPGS

Structure (SMILES)	hERG current change (%, negative = inhibition) at 10uM [%]
O=C(CC1C(=O)NCCN1Cc1ccc(-c2ccccc2)cc1)NCCOc1cccnc1 (centres unmarked)	-25.9
Cc1csc(NC(=O)CSc2nnc(-c3ccoc3C)n2C(C)c2ccccc2)n1 (centres unmarked)	-74.1
CCCCNC(=O)C1CCN(c2nc(C)cc(C)n2)CC1	17
Cc1nn(S(=O)(=O)N2CCOCC2)c(C)c1Br	-0.162
C/C(=N\NC(=O)c1ccncc1)c1c(O)[nH]c(=O)[nH]c1=O	-1.22
CCn1c(SCC(=O)NCc2ccco2)nc2ccccc2c1=O	-34.4
O=C(Nc1ccnn1C1CCN(C2CCC2)CC1)c1ccccc1	-0.539
Cc1ccc(-n2c(=O)[nH]cc(C(=O)Nc3ccc4c(c3)OCCO4)c2=O)cc1C	-5.33
CN(C)S(=O)(=O)c1ccc(N2CCCC2)c(C(=O)Nc2ccccc2)c1	-23.5
Cc1cccc(-n2cnc3cc([N+](=O)[O-])ccc32)c1	-51.9
COc1ccc(-c2nnc(SCc3nnc(-c4ccccc4)o3)n2-c2ccccc2)cc1	-9.78
COc1ccc(-n2c(Cc3cccn3C)nnc2SCC(=O)Nc2cccc(F)c2)cc1	-54.3
Cc1cc(Br)ccc1NS(=O)(=O)c1c(C)[nH]c(=O)[nH]c1=O	11.6
CCC1Oc2ccccc2N(CC(=O)NCCCN2CCN(c3ccc(OC)cc3)CC2)C1=O (centres unmarked)	-50.4
Cc1c(-c2ccccc2)nc2ccccc2c1C(=O)Oc1ccc([N+](=O)[O-])cc1	-21.6
CC(=O)Oc1ccc2c(C)c(CC(=O)N3CCN(C(=O)C4COc5ccccc5O4)CC3)c(=O)oc2c1C (centres unmarked)	-69.6
COCCNC(=O)c1c(N)n(-c2cccc(C)c2)c2nc3ccccc3nc12	-24.7
Cc1cc(OC(C)C(=O)N/N=C/CC(C)c2ccccc2)ccc1Cl (centres unmarked)	16.1
c1cnc(-c2noc(CN3CCN(C4CCCC4)CC3)n2)cn1	18.7
CC(C(=O)N=c1sc2ccccc2n1C)N1C(=O)C2CC=CCC2C1=O (centres unmarked)	-40.2
N#Cc1cnn(-c2cccc(Cl)c2)c1N	11.6

Structure (SMILES)	hERG current change (%, negative = inhibition) at 10uM [%]
CN1CCC(OC(=O)COc2ccccc2)CC1.Cl	15.1
Cc1occc1C(=O)/C(C#N)=C/c1ccc(O)c(Br)c1	6.16
O=C(NC1CCCc2c1cnn2-c1ccccc1F)c1ccccn1 (centres unmarked)	5.09
CCOC(=O)CSc1nc2ccccc2c(=O)n1CC(C)C	-35.3
COc1cc(/C=N/Nc2nc(N3CCCC3)nc(N3CCCC3)n2)ccc1O	-37.7
CN1CCC(Oc2ccccc2Sc2ccc(C(F)(F)F)cc2)CC1.O=C(O)C(=O)O	-63.2
Cn1cc(/C=N\NC(=O)C2COc3ccccc3O2)c2ccccc21 (centres unmarked)	9.62
COc1cc2cc(C)c(SCC(=O)N3CCOCC3)nc2cc1OC	-1.12
Cc1cccc(-n2ccnc2SCC(=O)Nc2ccc3c(c2)OCCO3)c1	-14
NC(=O)c1ccc2c(c1)OCCO2	6.04
Cc1nc(-c2ccccc2)sc1C(=O)CSc1ccc(F)cc1	-7.92
COc1ccc(OC)c(C2=CC(=O)C[C@H](c3ccc4c(c3)OCO4)C2)c1	-10.6
CCCCSc1cc(C)nc(N)n1	-1.73
CN(C)c1ccc(CN(Cc2ccco2)C(=O)c2ccco2)cc1	-30.1
CN1CCN(c2ccccc2NC(=O)COc2ccc(Br)cc2)CC1	-58
CC(=O)N1c2c(cc(Br)cc2S(=O)(=O)NCC2COc3ccccc3O2)CC1C (centres unmarked)	-44.5
CCOc1ccc(NC(=O)CN(C)C(=O)C2CCN(C(=O)c3ccc(Cl)cc3)CC2)cc1OCC	-48.1
CC(C)c1ccc(/C=C2\SC(=S)N(CCC(=O)N3CCCCC3CCO)C2=O)cc1 (centres unmarked)	20.3
Nc1nc2ccccc2n1CCOc1ccc(F)cc1	-67.9
O=c1n(Cc2ccc(Cl)cc2)c2sc3c(c2c2ncnn12)CCCC3	-39.1
CN(Cc1c(C(=O)N/N=C/c2ccccc2)nnn1-c1nonc1N)C1CCCCC1	8.4

Structure (SMILES)	hERG current change (%, negative = inhibition) at 10uM [%]
CCOc1ccccc1-n1c(CN2CCN(C(=O)c3ccco3)CC2)nc2ccccc2c1=O	-26.2
COc1cccc(CC2(CO)CCCN(Cc3sc(N4CCCC4)nc3Cl)C2)c1 (centres unmarked)	-27.2
Cc1cccc(OCC(=O)Nc2cc(C)ccc2O)c1	12.4
CCn1cc(CN2CCc3c([nH]c4ccccc34)C2c2ccc(F)c(OC)c2)c(C)n1 (centres unmarked)	6.94
Cc1ccc2oc(=O)c3cc(C(=O)NCCCN4CCCC(C)C4)sc3c2c1 (centres unmarked)	-34.9
CCc1ccc(-n2c(SCc3cc(=O)n4cc(Br)ccc4n3)nc3[nH]ncc3c2=O)cc1	-51
C=CCCCCCCCCC(=O)N1CCN(c2cc3c(cc2F)c(=O)c(C(=O)O)cn3CC)CC1	5.07
O=C(O)c1ccc(N2C(=O)CC(N3CCC(c4nc5ccccc5[nH]4)CC3)C2=O)cc1 (centres unmarked)	4.95
CC(=O)Nc1ccc(NS(=O)(=O)c2ccc3c(c2)oc(=O)n3C)cc1	20.2
CCOC(=O)c1c(C)[nH]c(C(=O)CN2C(=O)NC3(CCCC3)C2=O)c1C	-1.87
Cc1cc(C)nc(OC(C(=O)O)C(OCC(C)C)(c2ccccc2)c2ccccc2)n1 (centres unmarked)	17.8
COC(CNC(=O)c1ccc2c3c(onc13)-c1ccccc1C2=O)OC	-1.15
Cc1ccccc1N1CCN(C2CCCN(C(=O)c3snnc3C)C2)CC1 (centres unmarked)	5.72
O=C(CCCOc1ccccc1)Nc1ccc(Br)cc1	22.3
O=C(NCCN1CCN(S(=O)(=O)c2ccc(F)cc2)CC1)C(=O)NCc1ccccc1	0.451
COc1ccc(NC(=O)CSc2nnc(NC(=O)C3CCC3)s2)c(OC)c1	12.6
C/C(=N/NC(=O)c1cc(-c2ccccc2)nc2c(Cl)cccc12)c1cccnc1	26.1
N#CCc1c(C#N)c(N)nc(N2CCOCC2)c1C#N	1.34
COc1ccc(OC)c2[nH]c(=O)c(CCNC(=O)c3ccc4c(c3)OCO4)cc12	-10.2
COc1cccc2c1OCC(CN1CCN(CCC(C)C)C(CCO)C1)=C2 (centres unmarked)	-3.37
CCN(CC)CCNC(=O)c1cn(-c2ccccc2)nc1-c1cccs1.Cl	-69

Structure (SMILES)	hERG current change (%, negative = inhibition) at 10uM [%]
COc1ccc2no[n+]([O-])c2c1	28.1
COc1cc(OC)c(OC)cc1CN1CCCC(C(=O)c2ccc3c(c2)OCO3)C1 (centres unmarked)	-67.1
Cn1cc(S(=O)(=O)N2CCOCC2)cc1C(=O)Nc1cccc(Cl)c1	-10.4
Cc1ccc(C(O)(c2ccc(C)c(C)c2)C2CN3CCC2CC3)cc1C.Cl (centres unmarked)	-67.6
CCOC(=O)c1ccc(S(=O)(=O)NC2CCCCCCC2)n1C	-12.4
COc1ccc2c(c1OC)C(=O)OC2C1c2c(cc3c(c2OC)OCO3)CCN1C (centres unmarked)	-1.42
O=[N+]([O-])c1cccc(/C=N/n2c(C3CCCCC3)n[nH]c2=S)c1	11.9
Cn1c(-c2ccccc2)cnc1NCc1cc2c(cc1[N+](=O)[O-])OCO2	-55
Cn1c(=O)cc(SCC(=O)NCCCN2CCN(c3ccc(F)cc3)CC2)c2ccccc21	-69.2
CC(NC(=O)CCNC(=O)c1ccccc1Cl)c1ccc(-n2ccnc2)cc1 (centres unmarked)	-17.8
Cl.O=C(CN1CCCC1)Nc1ccc(OC(F)(F)F)cc1	-41.1
Cc1ccc(NC(=O)[C@@H](C)NC(=O)[C@@H]2Cc3ccccc3CN2)cc1	-14.9
C=CCn1c(COc2ccc(Cl)cc2)nnc1SCC(=O)N/N=C/c1ccccc1	-7.71
COc1ccc2nc(N3CCOCC3)cc(C)c2c1	-0.452
O=C(O)CCC(=O)N1CCN(S(=O)(=O)c2ccc3ccccc3c2)CC1	25.6
O=C(CN1CCN(c2ccccn2)CC1)Nc1ccc(OC(F)(F)F)cc1	-29.9
COCCCn1cnnc1SCc1nc2sc(C(C)=O)c(C)c2c(=O)[nH]1	-17
Cc1occc1-c1nnc(SCC(=O)c2ccccc2)n1CC1CCCO1 (centres unmarked)	-8.58
Cc1ccccc1NC(=O)NCC1CCN(Cc2cccc(Cl)c2)CC1	-60
Cc1ccc(CN2CCN(/N=C/c3ccc(Cl)c([N+](=O)[O-])c3)CC2)cc1	-4.43
